We go through 26 compounds from PubChem BioAssay (Tox21).

Several values for one entry are separate records, joined by “and”; a condition that tells them apart may be missing. Identical values can stand only once. Inconclusive results are not listed. Activity calls are given as the source filed them. Unless noted, the call rests on the fitted dose curve.

Experiment [1] is described as follows: qHTS assay to identify small molecule agonists of the sonic hedgehog signaling (Shh) pathway (AID 1259368).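 Further: NIH/3T3-derived 3T3Gli1-Luc cells carrying a stable Gli1-driven firefly luciferase reporter; series mostly up to about 92 µM; nearly all actives have a fitted effect of over 15% in size.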 The method, boiled down: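 NIH/3T3-derived 3T3Gli1-Luc cells with stably integrated Gli1-driven firefly luciferase, 2,000 cells/well, compounds added after 4 hr. Incubated 24 hr at 37C, 5% CO2; luminescence read after 30 min with luciferase reagent at room temperature.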
A general note: In qHTS, concentration-response curves come from the screen itself.

A short description of experiment [2]: qHTS assay to identify small molecule antagonists of the sonic hedgehog signaling (Shh) pathway (AID 1259369). Further: nearly all actives have a fitted effect of over 45% in size. Further: potency means the concentration at half of the fitted maximal effect. The essentials:
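NIH/3T3-derived Gli1-Luc reporter cells plated 4 h, dosed with compound, then stimulated with conditioned medium for 24 h at 37 C. Firefly luciferase luminescence read after 30 min with detection reagent at room temperature.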

The nature of experiment [3]: qHTS assay to identify small molecule agonists of the estrogen receptor beta (ER-beta) signaling pathway - cell viability counter screen (AID 1259380; active means well fitted curve in the direction sought with a large enough effect in the repeat runs; an effect the other way counts as inactive or inconclusive; further: nearly all actives have a fitted effect of over 30% in size). The essentials: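 ER-beta-UAS-bla HEK293T cells in medium with 2% charcoal-stripped FBS, pre-incubated 6 hr, then treated 16 hr at 37C. Cytotoxicity read in the same wells by CellTiter-Glo luminescence after 30 min at room temperature.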

The nature of experiment [4]: qHTS assay to identify small molecule antagonists of the estrogen receptor beta (ER-beta) signaling pathway - cell viability counter screen (AID 1259382; active means well fitted curve in the direction sought with a large enough effect in the repeat runs; an effect the other way counts as inactive or inconclusive; further: series mostly up to about 92 µM; nearly all actives have a fitted effect of over 55% in size). The method, boiled down: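 ER-beta-UAS-bla HEK293T cells in 2% charcoal-stripped FBS medium, treated with compound plus 1 nM 17-beta-estradiol for 16 h at 37C. Viability read by CellTiter-Glo luminescence after 30 min at room temperature in the same wells.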

The target in experiment [5] is Estrogen receptor (Homo sapiens) (UniProt P03372). As to the kind of experiment: qHTS assay to identify small molecule agonists of the estrogen receptor alpha (ER-alpha) signaling pathway in the presence of an antagonist (AID 1259383). Further: nearly all actives have a fitted effect of over 15% in size. Further: potency means the concentration at half of the fitted maximal effect. On activation: top concentration of the series differs between compounds. The essentials:
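VM7Luc4E2 cells express endogenous full-length ER-alpha with an ERE-luciferase reporter and were hormone-deprived for 5 days. Compounds at 15 concentrations were added with 10.0nM ICI-182,780 for 22hr at 37C. Luminescence was read with ONE-Glo.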

The nature of experiment [6]: qHTS assay to identify small molecule agonists or antagonists of the thyroid stimulating hormone receptor (TSHR) signaling pathway - wild type cell line counter screen (AID 1259384). The method, boiled down:
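Wild-type Hek293 cells, 800/well, 18 h at 37C, then compound with Ro20-1724 for 30 min RT. cAMP by HTRF (cAMP-d2/anti-cAMP cryptate), 1 h RT, fluorescence read. 15 concentrations, triplicates.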

In experiment [7] the target is Estrogen receptor beta (Homo sapiens) (UniProt Q92731). The experiment in a line: qHTS assay to identify small molecule agonists of the estrogen receptor beta (ER-beta) signaling pathway (AID 1259377; active means well fitted activation curve with a large enough effect in the signal ratio in the repeat runs, not every such curve was filed as active; the % refers to the signal ratio; further: potency means the concentration at half of the fitted maximal effect). The method, boiled down:
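qHTS in ER-beta-UAS-bla HEK293T cells: 6 hr settling, then 16 hr compound at 37C, then LiveBLAzer substrate 2 h at RT before fluorescence reading.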

The nature of experiment [8]: qHTS assay to identify small molecule agonists of the androgen receptor (AR) signaling pathway in the presence of an antagonist - cell viability counter screen (AID 1259379; active means well fitted curve in the direction sought with a large enough effect in the repeat runs; an effect the other way counts as inactive or inconclusive;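 further: MDA-kb2 human breast cancer cells carrying an MMTV luciferase reporter; series mostly up to about 92 µM; nearly all actives have a fitted effect of over 25% in size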). The method, boiled down:
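MDA-kb2 cells (MMTV-luciferase, AR/GR), 3,000/well, 5 h attachment, then 3.0 µM nilutamide (final) and compounds at 15 concentrations. Viability by CellTiter-Fluor fluorescence after 16 h at 37 °C, 0% CO2, in the reporter wells.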

In experiment [9] the target is Estrogen receptor beta (Homo sapiens) (UniProt Q92731). The experiment in a line: qHTS assay to identify small molecule antagonists of the estrogen receptor beta (ER-beta) signaling pathway (AID 1259378; active means well fitted inhibition curve with a large enough effect in the signal ratio in the repeat runs, not every such curve was filed as active; the % refers to the signal ratio). The essentials:
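ER-beta-UAS-bla HEK293T cells in 2% charcoal-stripped FBS medium treated with compound plus 1nM final 17-beta-estradiol for 16 hr at 37C. Beta-lactamase reporter read by FRET substrate fluorescence after 2 hours at room temperature.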

The target of experiment [10] is Androgen receptor (Homo sapiens) (UniProt P10275). The experiment in a line: qHTS assay to identify small molecule agonists of the androgen receptor (AR) signaling pathway in the presence of an antagonist (AID 1259381). Further: nearly all actives have a fitted effect of over 15% in size. The essentials:
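MDA-kb2 cells carrying MMTV-luciferase (AR/GR responsive), 3,000 cells/well, co-treated with 3.0 uM nilutamide final. Compounds at 15 concentrations, 16 hr at 37C without CO2. Luciferase luminescence read after 30 min with ONE-Glo.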

Sequence of Estrogen receptor beta (Homo sapiens) (Q92731 whole entry, looked up): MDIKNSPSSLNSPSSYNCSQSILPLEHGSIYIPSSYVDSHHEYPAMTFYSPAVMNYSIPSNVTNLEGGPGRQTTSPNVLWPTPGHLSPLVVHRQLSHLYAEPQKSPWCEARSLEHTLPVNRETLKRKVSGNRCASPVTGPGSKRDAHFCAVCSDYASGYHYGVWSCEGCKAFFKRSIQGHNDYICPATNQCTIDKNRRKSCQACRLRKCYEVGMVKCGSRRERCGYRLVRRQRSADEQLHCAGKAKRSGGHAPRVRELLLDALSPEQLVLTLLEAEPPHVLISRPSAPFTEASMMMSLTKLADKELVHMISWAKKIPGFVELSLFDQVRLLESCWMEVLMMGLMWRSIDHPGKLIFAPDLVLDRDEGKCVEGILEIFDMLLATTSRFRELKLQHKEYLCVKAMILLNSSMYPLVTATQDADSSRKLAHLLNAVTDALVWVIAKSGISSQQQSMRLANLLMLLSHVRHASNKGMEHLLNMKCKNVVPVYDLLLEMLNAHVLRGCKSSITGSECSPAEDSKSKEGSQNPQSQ
Sequence of Androgen receptor (Homo sapiens) (P10275 whole entry, looked up): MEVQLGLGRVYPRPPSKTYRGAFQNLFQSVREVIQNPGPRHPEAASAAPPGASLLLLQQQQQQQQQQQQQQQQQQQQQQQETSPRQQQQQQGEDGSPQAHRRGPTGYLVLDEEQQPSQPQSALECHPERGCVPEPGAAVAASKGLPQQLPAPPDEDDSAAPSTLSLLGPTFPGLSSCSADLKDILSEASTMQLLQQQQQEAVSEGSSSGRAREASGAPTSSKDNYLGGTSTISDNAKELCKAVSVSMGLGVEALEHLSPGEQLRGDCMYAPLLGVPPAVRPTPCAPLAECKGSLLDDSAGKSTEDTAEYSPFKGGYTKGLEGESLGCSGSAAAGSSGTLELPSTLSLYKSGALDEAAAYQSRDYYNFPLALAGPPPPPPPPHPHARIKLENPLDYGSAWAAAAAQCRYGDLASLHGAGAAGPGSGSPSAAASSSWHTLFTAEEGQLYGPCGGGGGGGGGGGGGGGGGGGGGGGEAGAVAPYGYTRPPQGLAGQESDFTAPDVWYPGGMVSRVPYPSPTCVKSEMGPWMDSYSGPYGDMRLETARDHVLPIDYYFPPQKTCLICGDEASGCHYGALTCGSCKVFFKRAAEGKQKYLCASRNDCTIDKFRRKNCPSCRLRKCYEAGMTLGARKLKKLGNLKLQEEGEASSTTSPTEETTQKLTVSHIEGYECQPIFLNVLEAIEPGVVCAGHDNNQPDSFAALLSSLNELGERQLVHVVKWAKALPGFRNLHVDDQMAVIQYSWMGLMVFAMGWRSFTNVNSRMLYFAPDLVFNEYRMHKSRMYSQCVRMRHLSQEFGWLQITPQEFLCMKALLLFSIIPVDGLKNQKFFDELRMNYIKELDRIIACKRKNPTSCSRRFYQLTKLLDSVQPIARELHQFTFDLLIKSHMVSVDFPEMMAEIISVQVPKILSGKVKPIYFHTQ
Sequence of Estrogen receptor (Homo sapiens) (P03372 whole entry, looked up): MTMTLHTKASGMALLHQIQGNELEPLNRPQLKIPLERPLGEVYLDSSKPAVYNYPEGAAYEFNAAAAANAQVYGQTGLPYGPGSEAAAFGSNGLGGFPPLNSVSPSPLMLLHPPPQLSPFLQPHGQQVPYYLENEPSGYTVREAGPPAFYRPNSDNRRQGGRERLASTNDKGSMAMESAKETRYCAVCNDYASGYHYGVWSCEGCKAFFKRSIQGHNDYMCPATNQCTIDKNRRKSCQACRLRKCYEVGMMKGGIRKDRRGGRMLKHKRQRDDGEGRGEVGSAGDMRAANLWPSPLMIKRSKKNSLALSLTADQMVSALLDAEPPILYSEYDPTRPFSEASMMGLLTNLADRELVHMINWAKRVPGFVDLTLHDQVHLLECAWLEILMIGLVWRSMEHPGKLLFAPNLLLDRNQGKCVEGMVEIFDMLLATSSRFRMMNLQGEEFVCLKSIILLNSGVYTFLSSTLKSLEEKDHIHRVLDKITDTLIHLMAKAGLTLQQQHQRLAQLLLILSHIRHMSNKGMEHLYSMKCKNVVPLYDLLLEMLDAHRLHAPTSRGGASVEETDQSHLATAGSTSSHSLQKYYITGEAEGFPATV

In the case of `O=P(O)(O)c1ccccc1`, the outcome in experiment [1] and in experiment [6] was inactive. Further, the Potency entry in experiment [2], in [3], in experiment [4] and in experiment [5] was “inactive” in each case.
As for `O=c1[nH]c2ccccc2o1`, the result in [1] and in experiment [6] was inactive. The Potency result in experiment [2], in [3] and in experiment [4] was “inactive” in each case.
For `Oc1ccc(Cc2ccc(O)cc2)cc1`, the call in [1] and in experiment [6] was inactive. In addition, the Potency in experiment [7] is 5.49 µM (active); in [5] it was 30.9 µM (active). Moreover, the Potency result in [8], in [3] and in experiment [4] was “inactive” throughout.
With `CCCCCCCCSC(=O)Oc1cc(Cl)nnc1-c1ccccc1`, the call in [1] was inactive. The Potency entry in [2], in experiment [3], in experiment [4] and in experiment [5] was “inactive” throughout.
Regarding `ClCCN1CCCC1`, the call in experiment [1], in experiment [9] and in experiment [6] was inactive. The Potency result in [7], in experiment [8], in experiment [3], in experiment [4] and in [5] was “inactive” in each case.
On to `CC(C)(C)NC[C@H](O)c1ccc(O)cc1Cl`, for which, in experiment [1], the compound was classed as inactive. Moreover, the Potency entry in [2], in [3] and in [4] was “inactive” each time.
With `CCN(CC)CCOC(=O)C(O)(c1ccccc1)c1ccccc1`, the outcome in [1] and in [6] was inactive. For the same compound, the Potency entry in experiment [2], in experiment [3], in [4] and in experiment [5] was “inactive” throughout.
As for `CCC1(c2ccccc2)CCC(=O)NC1=O` (centres undefined), the Potency entry in experiment [2], in experiment [7], in experiment [8], in [3], in experiment [10] and in experiment [4] was “inactive” throughout. The Potency result in [5] is “inactive”. Further, the compound was classed as inactive in [9] and in experiment [6].
On to `Cl/C=C/CCl`, for which the outcome in [1], in [9] and in [6] was inactive. The Potency result in experiment [7], in experiment [8] and in experiment [3] was “inactive” throughout.
Consider `C=C(Cl)CSC(=S)N(CC)CC`, for which the outcome in [1] and in experiment [9] was inactive. Besides, the Potency entry in [8] and in experiment [3] was “inactive” throughout.
Turning to `CC(C)N(Cc1ccccc1)C(=O)C(C)(C)C`, the Potency result in experiment [2], in experiment [7], in experiment [8], in experiment [3], in experiment [10] and in experiment [4] was “inactive” each time. For the same compound, the result in experiment [9] and in experiment [6] was inactive.
`CC(C)(C)c1cc(O)ccc1O`: the result in [1] was inactive. The Potency in [2] was 7.7 µM (active) and 3.86 µM (active). Moreover, the Potency entry in experiment [3], in experiment [4] and in experiment [5] was “inactive” in each case.
With `c1ccc2c(c1)CCNC2`, the result in [1], in [9] and in experiment [6] was inactive. The Potency result in experiment [7], in experiment [8], in experiment [3] and in experiment [4] was “inactive” in each case.
On to `CCNc1nc(NCC)nc(SC)n1`, for which the outcome in experiment [1], in experiment [9] and in [6] was inactive. For the same compound, the Potency entry in [7], in experiment [8], in experiment [3], in experiment [4] and in experiment [5] was “inactive” throughout.
On to `NNC(N)=O`, for which the call in [1], in [9] and in [6] was inactive. Also, the Potency entry in experiment [7], in experiment [8], in [3], in [4] and in [5] was “inactive” each time.
On to `CC1N=C(N)OC1c1ccccc1` (centres undefined), for which the result in [1] and in experiment [6] was inactive. Moreover, the Potency entry in [7], in experiment [8] and in experiment [5] was “inactive” throughout.
With `N[C@@H]1C[C@H]1c1ccccc1`, the Potency entry in experiment [2], in experiment [7], in experiment [8], in [3], in experiment [10] and in experiment [4] was “inactive” each time. Also, in [5], the Potency result was “inactive”. In addition, the call in experiment [9] and in experiment [6] was inactive.
On to `Cc1ccc(Cl)c(O)c1`, for which the call in [1] was inactive. The Potency result in experiment [8], in experiment [3], in experiment [4] and in experiment [5] was “inactive” in each case.
Regarding `COC(=O)c1ccccc1CS(=O)(=O)NC(=O)Nc1nc(OC)cc(OC)n1`, the result in [1], in experiment [9] and in [6] was inactive. In addition, the Potency result in experiment [7], in [8], in experiment [3], in [4] and in [5] was “inactive” each time.
Consider `O=C(Cl)C(Cl)Cl`, for which the Potency result in experiment [2], in [7], in experiment [8], in experiment [3], in experiment [4] and in experiment [5] was “inactive” throughout. Moreover, the call in [9] and in experiment [6] was inactive.
`C=C(Cl)CCl`: the Potency result in experiment [2], in experiment [7], in experiment [3], in [4] and in experiment [5] was “inactive” in each case. In addition, in [6], the outcome was inactive.
With `ClC1=C(Cl)C2(Cl)C(CBr)CC1(Cl)C2(Cl)Cl` (centres undefined), the Potency result in experiment [2], in experiment [3], in experiment [4] and in [5] was “inactive” throughout. The call in experiment [9] and in [6] was inactive.
For the compound `CCCCCCCC(=O)Cl`, the Potency entry in experiment [2], in experiment [3], in [4] and in experiment [5] was “inactive” in each case. The result in experiment [6] was inactive.
Turning to `O=C(O)CBr`, the Potency entry in experiment [2], in [7], in experiment [8], in [3] and in experiment [4] was “inactive” each time. Further, the compound was classed as inactive in experiment [6].
On to `C1CN2CCC1CC2`, for which the Potency entry in experiment [2], in [8], in experiment [3], in experiment [4] and in experiment [5] was “inactive” throughout. In experiment [9], the result was inactive.
Turning to `CON(C)C(=O)Nc1ccc(Br)cc1`, the Potency result in [2], in experiment [8], in experiment [3] and in experiment [4] was “inactive” throughout.
